An excerpt weighted towards active compounds, which were near 2.1% of everything screened.
ABCB6 inh 2 = ABCB6 transporter inhibitors, primary screen, K562-ABCB6 cells, flow cytometry, MLPCN library | ATP-binding cassette sub-family B member 6 (Homo sapiens), Q9NP58 | K562-ABCB6 porphyrin accumulation, 1 h; hits give low values | fluorescence ratio to DMSO, % at 10 µM | hit rate 0.19% among 360,000 | AID 602162, 2011;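 active = fluorescence ratio to DMSO below 75%, the collection mean minus 3 SD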;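 also: signal is porphyrin accumulated inside mitochondria; 100% equals median channel fluorescence of DMSO control wells; lower ratio means ABCB6 inhibition with less porphyrin fluorescence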
Target sequence (Q9NP58 whole entry, looked up): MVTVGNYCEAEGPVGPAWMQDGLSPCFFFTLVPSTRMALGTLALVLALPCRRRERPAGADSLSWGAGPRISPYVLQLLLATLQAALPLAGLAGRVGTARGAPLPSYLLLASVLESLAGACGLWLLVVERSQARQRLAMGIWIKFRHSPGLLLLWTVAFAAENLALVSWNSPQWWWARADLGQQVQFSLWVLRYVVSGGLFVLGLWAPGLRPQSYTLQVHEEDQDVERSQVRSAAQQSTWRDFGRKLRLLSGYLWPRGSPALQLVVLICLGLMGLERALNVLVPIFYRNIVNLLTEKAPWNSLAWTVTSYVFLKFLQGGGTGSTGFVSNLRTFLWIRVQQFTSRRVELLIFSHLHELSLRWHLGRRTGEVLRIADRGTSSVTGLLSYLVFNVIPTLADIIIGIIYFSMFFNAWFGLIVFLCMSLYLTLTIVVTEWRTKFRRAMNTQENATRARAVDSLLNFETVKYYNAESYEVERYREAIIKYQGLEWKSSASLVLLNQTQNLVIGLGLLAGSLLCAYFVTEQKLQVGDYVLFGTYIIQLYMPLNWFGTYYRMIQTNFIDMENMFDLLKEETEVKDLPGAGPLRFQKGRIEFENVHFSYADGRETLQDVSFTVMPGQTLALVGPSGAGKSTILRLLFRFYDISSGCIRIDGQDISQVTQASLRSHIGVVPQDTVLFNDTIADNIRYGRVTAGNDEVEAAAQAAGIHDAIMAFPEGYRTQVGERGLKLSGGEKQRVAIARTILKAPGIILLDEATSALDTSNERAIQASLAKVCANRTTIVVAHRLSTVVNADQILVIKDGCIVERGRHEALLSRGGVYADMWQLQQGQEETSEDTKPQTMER
bovine MsrA act = bovine MsrA enzyme activators, primary screen, biochemical, absorbance, HTS; Methionine sulfoxide reductase A (Bos taurus); activation, % at 10.6 µM; AID 602163, 2012; purified bovine MsrA, absorbance read-out; hit rate 0.3% among 360,000; in the data active = activation above about 7.5%;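 also: 0% = vehicle and 100% = reference activator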
MsrA inhibitor = bovine MsrA enzyme inhibitors, primary screen, biochemical, absorbance, HTS; purified bovine MsrA, absorbance read-out; inhibition, % at 15.5 µM; hit rate 0.75% among 360,000; in the data active = inhibition above about 4.5%;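 also: 0% = vehicle wells with enzyme and 100% = reference inhibitor wells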
SMARCA2 act = SMARCA2 (BRM) function activators, primary screen, cell-based, luminescence, high throughput. MG213 cells, MMTV-luciferase reporter, dexamethasone, overnight. AID 652017, 2013. hit rate 1% among 370,000. activation, % at 9.1 µM; in the data active = activation above about 7.8%;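 also: 0% = vehicle wells and 100% = reference activator wells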
Active calls of the source: *.

Screening Nc1[nH]c2ccccc2c1C(=O)NC1CC1 returned SMARCA2 act 0.6.
For COC(=O)[C@]12C[C@H](CC(=O)NCc3cccs3)C(=O)N(Cc3ccco3)C1=C[C@H](C(C)(C)C)O[C@@H]2C the results were SMARCA2 act 0.6.
`Cc1cccc(N=C2NC(=O)/C(=C/c3cccn3C)S2)c1` gave ABCB6 inh 2 95.0, bovine MsrA act -1.7, MsrA inhibitor -0.6 and SMARCA2 act 0.4.
For Cc1ccc(NC(=O)COC(=O)Cn2c(C)csc2=O)cc1 the results were ABCB6 inh 2 104.0, bovine MsrA act 0.9, MsrA inhibitor -1.6 and SMARCA2 act -4.0.
C[C@@H]1CN(Cc2nnnn2CC(=O)NCCCn2cccn2)C[C@H](C)O1 was read as ABCB6 inh 2 97.0, bovine MsrA act -7.4, MsrA inhibitor -1.5 and SMARCA2 act 7.9*.
CCOCCCn1c(=NC(=O)c2ccco2)c(C(=O)OCC)cc2c(=O)n3cccc(C)c3nc21 was read as ABCB6 inh 2 99.0, bovine MsrA act -1.9, MsrA inhibitor 0.3 and SMARCA2 act 7.8*.
COCCNC(=O)c1csc2c1CCCC2 was read as ABCB6 inh 2 98.0, bovine MsrA act 12.3*, MsrA inhibitor -0.6 and SMARCA2 act 5.3.
N#Cc1nc(COc2ccccc2)oc1N1CCCCCC1 was read as ABCB6 inh 2 103.0, bovine MsrA act -3.0, MsrA inhibitor -0.7 and SMARCA2 act 1.1.
Screening COc1ccc(/C(O)=C2/C(=O)C(=O)N(CCCN(C)C)C2c2cccc(Cl)c2)cc1OC (centres undefined) returned ABCB6 inh 2 92.0, bovine MsrA act -0.9, MsrA inhibitor 9.6* and SMARCA2 act -2.6.
`COc1cc(-c2c(C#N)c(N)nc3c2CCCC3)ccc1O` gave ABCB6 inh 2 96.0, bovine MsrA act -0.7, MsrA inhibitor 0.3 and SMARCA2 act -2.5.
`O=C(NCCN1CCC(Cc2ccccc2)CC1)C1CCCN(S(=O)(=O)c2ccccc2)C1` (centres undefined) gave SMARCA2 act -2.6.
`CCN(CC)C(=O)c1sc(NC(=O)c2ccc3c(c2)OCO3)c(C#N)c1C` gave ABCB6 inh 2 107.0, bovine MsrA act -12.5, MsrA inhibitor 1.9 and SMARCA2 act -1.3.
For COC(=O)c1ccc(/C=N/NC(=O)c2cccc(F)c2)cc1 the results were ABCB6 inh 2 96.0 and bovine MsrA act -2.6.
`Cc1cccc(C(=O)NN(C)c2nc(-c3ccccc3)nnc2C(F)(F)F)c1` gave ABCB6 inh 2 69.0*, bovine MsrA act -6.8, MsrA inhibitor -0.8 and SMARCA2 act -0.2.
Screening CCN(CC)Cc1c(O)ccc2c(-c3ccccc3)cc(=O)oc12 returned ABCB6 inh 2 103.0, bovine MsrA act -0.3, MsrA inhibitor 0.9 and SMARCA2 act 1.8.
Screening COc1cc2c(cc1NC(=O)CN(C)Cc1ccc(OC)c(OC)c1)oc1ccccc12 returned ABCB6 inh 2 103.0, bovine MsrA act -7.1, MsrA inhibitor 4.6* and SMARCA2 act -2.2.
`C=CSc1sc(Cl)c(N2CCOCC2)c1[N+](=O)[O-]` gave ABCB6 inh 2 566.0, bovine MsrA act -2.8, MsrA inhibitor 1.3 and SMARCA2 act -1.0.
`O=[N+]([O-])c1cccc(SSc2cccc([N+](=O)[O-])c2)c1` gave ABCB6 inh 2 96.0, bovine MsrA act 17.3*, MsrA inhibitor 1.2 and SMARCA2 act 0.0.
CCCC(=O)NC(C)c1nc2ccccc2[nH]1 (centres undefined) was read as ABCB6 inh 2 97.0, bovine MsrA act 0.6, MsrA inhibitor -0.3 and SMARCA2 act -0.3.
CC(=O)Nc1ccc(NC(=O)C2Cc3c(-c4cccc(NC(C)=O)c4)ccnc3O2)cc1 (centres undefined) was read as ABCB6 inh 2 97.0, bovine MsrA act -4.0, MsrA inhibitor 0.1 and SMARCA2 act 3.7.
For C/C(=N/NC(=O)Cn1nc2ccccc2n1)c1ccc(F)cc1 the results were ABCB6 inh 2 74.0*, bovine MsrA act 0.0, MsrA inhibitor 0.2 and SMARCA2 act -0.6.
CC1COc2c(N3CCN(C)CC3)c(F)cc3c(=O)c(C(=O)O)cn1c23 (centres undefined) was read as ABCB6 inh 2 102.0, bovine MsrA act 8.8*, MsrA inhibitor 1.9 and SMARCA2 act -1.1.
Cc1nn(CCC#N)c(NC(=O)c2ccc(Cl)cc2Cl)c1P(=O)(Nc1ccc([N+](=O)[O-])cc1)N1CCOCC1 (centres undefined) was read as ABCB6 inh 2 102.0, bovine MsrA act -9.4, MsrA inhibitor 4.7* and SMARCA2 act 0.1.
Cc1ccc(S(=O)(=O)NC(=O)C2(C)CCN2C(=O)Cc2ccc(C(C)(C)C)cc2)cc1 (centres undefined) was read as ABCB6 inh 2 95.0, bovine MsrA act 0.4, MsrA inhibitor -0.3 and SMARCA2 act -5.7.
Screening C#CCNC(=O)C[C@@H]1C(=O)N(CC=C)/C2=C/CCCCC[C@]21C(=O)OCC returned SMARCA2 act -3.2.
Screening COc1cccc(-c2nnc3sc(-c4ccc(Br)o4)nn23)c1 returned SMARCA2 act 2.6.
`COc1ccc(Cn2c(SCc3ccc(C)cc3)nc3cc(OC)c(OC)cc3c2=N)cc1Cl` gave ABCB6 inh 2 94.0, bovine MsrA act -12.6, MsrA inhibitor -0.8 and SMARCA2 act 9.2*.
Screening Cc1ccc(CC(=O)N2CCN(S(=O)(=O)c3ccccc3)CC2)cc1C returned ABCB6 inh 2 100.0, bovine MsrA act -9.5, MsrA inhibitor 4.6* and SMARCA2 act -0.5.
COc1cccc(NC(=O)COc2ccccc2)c1 was read as ABCB6 inh 2 94.0, bovine MsrA act -6.1, MsrA inhibitor 0.0 and SMARCA2 act 7.8*.
CCN=C1S/C(=C/c2ccc(-c3ccc(Cl)cc3C(=O)O)o2)C(=O)N1CC was read as ABCB6 inh 2 71.0*, bovine MsrA act -1.6, MsrA inhibitor 0.2 and SMARCA2 act 2.7.
`Cc1cc2nc(N)sc2cc1[N+](=O)[O-]` gave ABCB6 inh 2 96.0, bovine MsrA act -2.4, MsrA inhibitor 5.2* and SMARCA2 act -0.1.
`CN(C)Cc1csc(NC(=O)Nc2ccccc2Oc2ccccc2)n1` gave ABCB6 inh 2 96.0, bovine MsrA act 1.7, MsrA inhibitor -1.0 and SMARCA2 act 7.9*.
For CCN1CCN(CC(O)COC(C)C)CC1 (centres undefined) the results were ABCB6 inh 2 101.0, bovine MsrA act 15.0*, MsrA inhibitor -0.6 and SMARCA2 act 5.7.
For CCN1Cc2nnn(Cc3ccc(C)cc3)c2-c2ccccc2S1(=O)=O the results were SMARCA2 act -2.0.
Screening Cn1c(N)c(C(=O)CCl)c(=O)n(Cc2ccccc2)c1=O returned ABCB6 inh 2 99.0, bovine MsrA act -1.0, MsrA inhibitor -0.7 and SMARCA2 act -0.3.
COc1ccccc1Nc1nc(-c2sc(N)nc2C)cs1 was read as ABCB6 inh 2 104.0, bovine MsrA act -2.5, MsrA inhibitor 0.0 and SMARCA2 act -0.8.
For NC(=S)N/N=C/c1ccccc1OC(=O)c1cc2ccccc2oc1=O the results were ABCB6 inh 2 92.0, bovine MsrA act 0.1, MsrA inhibitor 4.6* and SMARCA2 act -0.6.

Assay outcomes deposited in PubChem BioAssay by several laboratories.
